Measurements published in PubChem BioAssay (EPA / NIEHS).
Calls of active or inactive are those of the source. The calls were made as follows: active = hit-call score of the fitted dose curve at least 0.9, where 1 is the maximum; inactive = score below 0.9.

Experiments:
[1] = read-out: Cyclin D1 (CCND1), CCND1 (gene 595); assay: LTEA_HepaRG_CCND1: Life Technologies and Expression Analysis (LTEA) Assay for Cyclin D1 (CCND1) using HepaRG (AID 2283451); details: mRNA level, 48 h; actives raise or lower the signal
Method in brief: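 HepaRG plated 48 h, medium switched to serum-free induction medium, chemicals added in duplicate (top 100 uM, half-log steps, 0.5% DMSO) for 48 h, cells lysed, RNA measured by TaqMan qRT-PCR.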

[2] = read-out: flavin-containing dimethylaniline monooxygenases 3 (FMO3), FMO3 (gene 2328); assay: LTEA_HepaRG_FMO3: Life Technologies and Expression Analysis (LTEA) Assay for flavin-containing dimethylaniline monooxygenases 3 (FMO3) using HepaRG (AID 2283453); details: mRNA level, 48 h; actives raise or lower the signal
Method in brief: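 HepaRG, 48 h exposure, 8-pt half-log series from 100 uM, 0.5% DMSO vehicle, duplicates; FMO3 transcript by Fluidigm TaqMan qRT-PCR, housekeeping-normalized; gain/loss fit vs DMSO.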

[3] = read-out: Cytochrome P450 (CYP1A1), CYP1A1 (gene 1543); assay: LTEA_HepaRG_CYP1A1: Life Technologies and Expression Analysis (LTEA) Assay for Cytochrome P450 (CYP1A1) using HepaRG (AID 2283454); details: mRNA level, 48 h; actives raise or lower the signal
Method in brief: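 HepaRG, 48 h post-plating switched to serum-free induction medium; 8-pt conc-response (top 100 uM, half-log, 0.5% DMSO), duplicates, 48 h. Lysis in RLT, TaqMan qRT-PCR for CYP1A1; gain or loss vs DMSO.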

[4] = read-out: CFLAR gene, CFLAR (gene 8837); assay: LTEA_HepaRG_CFLAR: Life Technologies and Expression Analysis (LTEA) Assay for CFLAR gene using HepaRG (AID 2283455); details: mRNA level, 48 h; actives raise or lower the signal
Method in brief: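 HepaRG, 48 h exposure, 8-pt conc-response (100 uM top, half-log), 0.5% DMSO vehicle, duplicates. CFLAR expression by qRT-PCR; ACTB/GAPDH/POLR2A normalization; gain or loss fit vs DMSO baseline.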

[5] = read-out: Forkhead box O1 (FOXO1), FOXO1 (gene 2308); assay: LTEA_HepaRG_FOXO1: Life Technologies and Expression Analysis (LTEA) Assay for Forkhead box O1 (FOXO1) using HepaRG (AID 2283456); details: mRNA level, 48 h; actives raise or lower the signal
Method in brief: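 Readout is FOXO1 transcript level by multiplexed qRT-PCR against three housekeeping genes, curve-fitted in both directions relative to 0.5% DMSO vehicle. Human HepaRG cultures received chemicals for 48 h, up to 100 uM in half-log steps.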

[6] = CEETOX_H295R_TESTO: CeeTox H295R High-throughput Steroidogenesis Assay for Testosterone (TESTO) (AID 2283457); details: actives raise or lower the signal
Method in brief: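 H295R, passage ≤10, 48 h dosing; media extracted with MTBE → HPLC-MS/MS for testosterone; 7-pt standard curve sets LLOQ/ULOQ; bidirectional fit vs DMSO; MTT viability same wells.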

[7] = read-out: ABC Transporter (ABCB1), ABCB1 (gene 5243); assay: LTEA_HepaRG_ABCB1: Life Technologies and Expression Analysis (LTEA) Assay for ABC Transporter (ABCB1) using HepaRG (AID 2283460); details: mRNA level, 48 h; actives raise or lower the signal
Method in brief: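 Expression of ABCB1 was quantified by qRT-PCR against three housekeeping genes after human HepaRG cultures received test chemicals for 48 hours. Concentrations spanned eight half-log steps topping at 100 uM in 0.5% DMSO; gain or loss of signal was fitted relative to vehicle.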

[8] = read-out: growth arrest and DNA damage 45 (GADD45B), GADD45B (gene 4616); assay: LTEA_HepaRG_GADD45B: Life Technologies and Expression Analysis (LTEA) Assay for growth arrest and DNA damage 45 (GADD45B) using HepaRG (AID 2283461); details: mRNA level, 48 h; actives raise or lower the signal
Method in brief: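 HepaRG, ~100,000 cells/well, 48 h plating; serum-free induction medium; cpd 100 uM top, half-log x8, 0.5% DMSO, duplicate, 48 h; lysis in RLT, RNA isolation, qRT-PCR; norm ACTB/GAPDH/POLR2A; bidirectional fit vs DMSO.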

[9] = read-out: ABC Transporter (ABCC3), ABCC3 (gene 8714); assay: LTEA_HepaRG_ABCC3: Life Technologies and Expression Analysis (LTEA) Assay for ABC Transporter (ABCC3) using HepaRG (AID 2283462); details: mRNA level, 48 h; actives raise or lower the signal
Method in brief: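 Human HepaRG, 48 h dosing, 8-pt half-log series from 100 uM, 0.5% DMSO vehicle, duplicates. ABCC3 mRNA by TaqMan qRT-PCR, housekeeping-normalized; bidirectional curve fit vs DMSO.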

[10] = read-out: ABC Transporter (ABCB11), ABCB11 (gene 8647); assay: LTEA_HepaRG_ABCB11: Life Technologies and Expression Analysis (LTEA) Assay for ABC Transporter (ABCB11) using HepaRG (AID 2283463); details: mRNA level, 48 h; actives raise or lower the signal
Method in brief: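 ABCB11 transcript levels are read by Fluidigm TaqMan qRT-PCR after 48 h chemical treatment of human HepaRG cells. Concentrations span 100 uM downward in half-log steps with 0.5% DMSO; gain or loss is fitted against DMSO controls.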

[11] = read-out: ABC Transporter (ABCC2), ABCC2 (gene 1244); assay: LTEA_HepaRG_ABCC2: Life Technologies and Expression Analysis (LTEA) Assay for ABC Transporter (ABCC2) using HepaRG (AID 2283464); details: mRNA level, 48 h; actives raise or lower the signal
Method in brief: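 HepaRG, 48 h post-plating; serum-free induction medium; cpd 8-pt, 100 uM top, half-log, 0.5% DMSO, duplicate, 48 h. Readout: ABCC2 mRNA by qRT-PCR, norm. ACTB/GAPDH/POLR2A. Bidirectional fit vs DMSO baseline.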

[12] = read-out: Broad substrate specificity ATP-binding cassette transporter ABCG2 (Homo sapiens) (UniProt Q9UNQ0); assay: LTEA_HepaRG_ABCG2: Life Technologies and Expression Analysis (LTEA) Assay for ABC Transporter (ABCG2) using HepaRG (AID 2283465); details: mRNA level, 48 h; actives raise or lower the signal
Method in brief: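 Read-out is ABCG2 mRNA induction or loss quantified by qRT-PCR after 48 h chemical treatment of human HepaRG cells, normalized to three housekeeping genes. Concentrations reached 100 uM top in half-log steps; fitting was bidirectional against 0.5% DMSO.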

[13] = read-out: ATP-citrate lyase (ACLY), ACLY (gene 47); assay: LTEA_HepaRG_ACLY: Life Technologies and Expression Analysis (LTEA) Assay for ATP-citrate lyase (ACLY) using HepaRG (AID 2283466); details: mRNA level, 48 h; actives raise or lower the signal
Method in brief: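 HepaRG, 48 h exposure, 8-pt half-log dilutions (top 100 uM), 0.5% DMSO. Readout: ACLY mRNA, TaqMan qRT-PCR, housekeeping-normalized (ACTB/GAPDH/POLR2A). Bidirectional curve fit vs DMSO.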

[14] = read-out: Peroxisomal acyl-coenzyme A oxidase 1 (ACOX1) gene, ACOX1 (gene 51); assay: LTEA_HepaRG_ACOX1: Life Technologies and Expression Analysis (LTEA) Assay for Peroxisomal acyl-coenzyme A oxidase 1 (ACOX1) gene using HepaRG (AID 2283467); details: mRNA level, 48 h; actives raise or lower the signal
Method in brief: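 Measured by qRT-PCR against three housekeeping genes: ACOX1 transcript change in human HepaRG cells after 48 h dosing. Concentrations ran up to 100 uM in half-log steps. Curves were fitted bidirectionally relative to 0.5% DMSO.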

[15] = read-out: Alkaline Phosphatase, Placental (ALPP) gene, ALPP (gene 250); assay: LTEA_HepaRG_ALPP: Life Technologies and Expression Analysis (LTEA) Assay for Alkaline Phosphatase, Placental (ALPP) gene using HepaRG (AID 2283468); details: mRNA level, 48 h; actives raise or lower the signal
Method in brief: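 HepaRG, 48 h plating then 48 h dosing, serum-free induction medium, 0.5% DMSO. 8 conc, half-log, max 100 uM, duplicates. Endpoint: ALPP transcript by qRT-PCR, housekeeping-normalized; gain or loss fitted vs DMSO.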

[16] = read-out: Bcl-2 (BAD) gene, BAD (gene 572); assay: LTEA_HepaRG_BAD: Life Technologies and Expression Analysis (LTEA) Assay for Bcl-2 (BAD) gene using HepaRG (AID 2283469); details: mRNA level, 48 h; actives raise or lower the signal
Method in brief: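 BAD transcript change, measured by qRT-PCR against three housekeeping genes and fitted in both directions relative to 0.5% DMSO, after 48 h chemical treatment of human HepaRG liver cells at concentrations up to 100 uM.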

[17] = read-out: Bcl-2 (BAX) gene, BAX (gene 581); assay: LTEA_HepaRG_BAX: Life Technologies and Expression Analysis (LTEA) Assay for Bcl-2 (BAX) gene using HepaRG (AID 2283470); details: mRNA level, 48 h; actives raise or lower the signal
Method in brief: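 Differentiated human HepaRG cells, plated 48 h then switched to serum-free induction medium, were exposed 48 h to 8 half-log concentrations up to 100 uM in 0.5% DMSO; BAX mRNA measured by qRT-PCR, normalized to ACTB, GAPDH, POLR2A.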

[18] = read-out: catalase (CAT), CAT (gene 847); assay: LTEA_HepaRG_CAT: Life Technologies and Expression Analysis (LTEA) Assay for catalase (CAT) using HepaRG (AID 2283452); details: mRNA level, 48 h; actives raise or lower the signal
Method in brief: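 Expression of CAT was quantified by TaqMan qRT-PCR with ACTB/GAPDH/POLR2A normalization after 48 h chemical exposure of HepaRG. Eight-point half-log series, top 100 uM, in 0.5% DMSO; gain or loss fitted against vehicle.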

[19] = read-out: growth arrest and DNA damage 45 (GADD45A), GADD45A (gene 1647); assay: LTEA_HepaRG_GADD45A: Life Technologies and Expression Analysis (LTEA) Assay for growth arrest and DNA damage 45 (GADD45A) using HepaRG (AID 2283458); details: mRNA level, 48 h; actives raise or lower the signal
Method in brief: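 Differentiated HepaRG cells were exposed in duplicate for 48 h in serum-free induction medium to 8-point half-log concentrations up to 100 uM in 0.5% DMSO. GADD45A mRNA was measured by TaqMan qRT-PCR, normalized to ACTB, GAPDH and POLR2A, with bidirectional fitting versus DMSO.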

[20] = read-out: Forkhead box O3 (FOXO3), FOXO3 (gene 2309); assay: LTEA_HepaRG_FOXO3: Life Technologies and Expression Analysis (LTEA) Assay for Forkhead box O3 (FOXO3) using HepaRG (AID 2283459); details: mRNA level, 48 h; actives raise or lower the signal
Method in brief: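 HepaRG, 48 h post-dose; 8 conc., half-log from 100 uM, 0.5% DMSO, duplicates; serum-free induction medium. Readout: FOXO3 mRNA, TaqMan qRT-PCR, housekeeping-normalized. Bidirectional curve fit vs DMSO baseline.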

Measured: AC50

Broad substrate specificity ATP-binding cassette transporter ABCG2 (Homo sapiens), sequence (Q9UNQ0 whole entry, looked up): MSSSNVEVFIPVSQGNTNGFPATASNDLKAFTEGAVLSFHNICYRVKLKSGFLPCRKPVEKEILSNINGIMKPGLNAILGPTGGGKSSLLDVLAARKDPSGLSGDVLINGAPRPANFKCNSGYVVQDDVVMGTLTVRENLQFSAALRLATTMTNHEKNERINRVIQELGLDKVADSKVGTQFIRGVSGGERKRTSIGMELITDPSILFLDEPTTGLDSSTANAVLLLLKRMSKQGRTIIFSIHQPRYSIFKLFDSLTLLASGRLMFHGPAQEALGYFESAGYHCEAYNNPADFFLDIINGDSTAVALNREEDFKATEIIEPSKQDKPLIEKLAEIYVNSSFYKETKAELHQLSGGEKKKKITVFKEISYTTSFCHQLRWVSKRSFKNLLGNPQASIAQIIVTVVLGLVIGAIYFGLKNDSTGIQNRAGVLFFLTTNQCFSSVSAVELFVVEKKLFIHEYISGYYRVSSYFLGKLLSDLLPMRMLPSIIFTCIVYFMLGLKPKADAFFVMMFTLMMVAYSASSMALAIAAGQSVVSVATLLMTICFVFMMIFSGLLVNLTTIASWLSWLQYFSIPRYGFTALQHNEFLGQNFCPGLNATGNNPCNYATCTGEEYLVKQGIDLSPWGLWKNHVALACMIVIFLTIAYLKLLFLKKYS

CCOc1cc(C(C)(C)C)ccc1C1COC(c2c(F)cccc2F)=N1 (stereo not drawn)
inactive: [1] | [2] | [4] | [5] | [6] | [8] | [9] | [10] | [13] | [14] | [15] | [16] | [17]
active: [3] 19.2 µM | [7] 6.97 µM | [11] 8.66 µM | [12] 9.15 µM

CC1(C)CCC(=Cc2ccc(Cl)cc2)C1(O)Cn1cncn1 (stereo not drawn)
active: [3] 11.2 µM | [7] 4.18 µM | [13] 34 µM
inactive: [1] | [2] | [4] | [5] | [6] | [8] | [10] | [11] | [12] | [14] | [15] | [16] | [17]

C=CCOC(=O)C(C)(C)OC(=O)c1cc(-n2c(=O)cc(C(F)(F)F)n(C)c2=O)ccc1Cl
inactive: [1] | [18] | [2] | [3] | [4] | [5] | [19] | [20] | [7] | [8] | [9] | [10] | [11] | [12] | [13] | [14] | [15] | [16] | [17]

CS(=O)(=O)c1cc(C(F)(F)F)ccc1C(=O)c1cnoc1C1CC1
inactive: [1] | [18] | [2] | [4] | [5] | [7] | [8] | [10] | [11] | [12] | [13] | [14] | [15] | [16] | [17]
active: [3] 78 µM
